# Source: PubChem BioAssay
# aSyn 5UTR act – Activators working through SNCA 5'UTR binding (MLPCN) | AID 1814 | 300,000 tested, 7.1% active | alpha-synuclein 5'UTR reporter, activators screen | activity score, % (tested at 7.5 µM), hits read low; in the data active = activity score below about -60%
# The depositor's hits bear a star. A selection follows.
SMILES,aSyn 5UTR act
CCOc1cccc(Nc2ccc([N+](=O)[O-])cn2)c1,-101.6*
CCCN1CCC(=NNc2ccc(C(=O)O)cc2)CC1,-112.6*
O=C(Cc1ccc(Cl)cc1)Nc1ccc(-c2cc3ccccc3oc2=O)c(Cl)c1,96.1
CC(C)N1CC(O)=C(c2nc3ccccc3c(=O)[nH]2)C1=N,-75.0*
COc1ccc(C(=O)/C=C/c2cn(CC(O)CN3CCN(C)CC3)c3ccccc23)cc1OC (stereo unspecified),-61.6*
CC1Cc2ccccc2N1C(=O)COc1ccc2c(c1)OCO2 (stereo unspecified),-90.7*
CSc1nncc(/C(C)=N\Nc2ccccc2C)n1,-81.3*
Cc1ccc(C(=O)Nc2cccc(-c3ccc(N4CCOCC4)nn3)c2)cc1[N+](=O)[O-],-75.8*
O=C(Nc1ccccc1)c1cc2n(n1)C(C(F)(F)F)CC(C1CC1)N2 (stereo unspecified),-167.8*
Cc1ccc(NC(=O)C2C3CCCCC32)cc1[N+](=O)[O-] (stereo unspecified),-98.6*
O=C(O)COc1ccc(/C=C/C(=O)c2ccc(C3CCCCC3)cc2)cc1,-114.6*
CCOc1ccc2nc(N3CCCC(C(=O)NCC4CCCO4)C3)sc2c1 (stereo unspecified),-144.8*
CNc1nc(-c2ccccc2)[n+](-c2ccc(C)cc2)s1,-115.6*
C/C(=C\C(=O)c1ccccc1)NCc1ccc(F)cc1,-64.2*
COc1ccc(CNc2nc3ccccc3n2C)c(O)c1,-133.5*
COc1cccc(-c2nn(-c3ccccc3)cc2CO)c1,-126.6*
COc1ccc2c(c1OC)C(=O)N1C(C(=O)O)Cc3c([nH]c4ccccc34)C21 (stereo unspecified),-66.3*
CCCCC(=O)Nc1nc2ccc(C(=O)OC)cc2s1,-113.8*
CCN1CCc2nc(NC(=O)c3ccc4c(c3)OCCO4)sc2C1,-82.9*
CC(C)n1cc(/C=N/Nc2ccc(C(=O)O)cc2)c2ccccc21,-79.3*
O=C1c2sc3nc4n(c(=O)c3c2CCC1Br)CCCCC4 (stereo unspecified),-179.6*
Cc1ccc(C(=O)/C=C2\NCC(C)NC2=O)cc1 (stereo unspecified),59.0
CCN1C(=O)/C(=C/C=C2/CCCN2C)OC1=S,-151.7*
CC(=O)Nc1ccc(-c2nc3cc(Cl)ccc3o2)cc1,-73.3*
COc1cc(/C=N/N2CCOCC2)ccc1OCc1ccc(Cl)cc1,-66.4*
SMILES,aSyn 5UTR act
COc1ccc(-c2cc(C(=O)NCc3cccnc3)no2)cc1,-116.6*
Cc1cc2n(n1)SC(Nc1ccc(F)c(Cl)c1)N2 (stereo unspecified),-76.9*
Cc1ccc(O)c(-n2nc3ccccc3n2)c1,-134.3*
O=C(NCc1csc(-c2ccccc2)n1)c1ccco1,-84.9*
O=C(CSc1ncccc1-c1nc2ccccc2[nH]1)N1CCc2ccccc21,-116.8*
COc1cccc(OCCOc2ccccc2[N+](=O)[O-])c1,-154.5*
Cc1ccccc1/C=N/Nc1nc2ccccc2c(=O)n1O,-129.4*
O=C(Nc1ccc2ccccc2n1)c1ccccc1,-73.8*
Cc1[nH]c2ccccc2c1C(=O)CSC(=S)N1CCCCC1,-159.4*
CC(C)(C)c1ccc(C(=O)NNC(=O)C2CCCCC2)cc1,-64.3*
CN(C)S(=O)(=O)c1ccc(C(=O)Nc2nc3ccccc3[nH]2)cc1,-108.6*
O=C(Nc1ccc(Cl)c(C(F)(F)F)c1)C(=O)N1CCCCC1,-67.0*
COc1ccccc1CC(=O)NCc1csc(-c2cccs2)n1,-117.4*
Cc1ccccc1-n1c(C)cc(/C=C(\C#N)C(=O)NCC2CCCO2)c1C (stereo unspecified),-93.6*
CCOc1ccc(N2C(=O)/C(=C/c3ccccc3)N=C2SC)cc1,-89.0*
O=C(Nc1ccccc1F)c1ccc([N+](=O)[O-])s1,-115.2*
CCc1nc2oc3ccccc3c(=O)c2c(=O)n1-c1ccc(C)cc1,-138.5*
CC1(C)CC(=O)c2sc(NS(=O)(=O)Cc3ccccc3)nc2C1,-62.9*
Cn1nnnc1SCC(=O)Nc1ccc2c(c1)OCO2,-98.8*
Cc1ccc(OCc2cc(C(=O)N3CCCC3)no2)cn1,-69.6*
COc1ccc(Cn2c(C3CC3)nc3ccc(NC(=O)c4cccnc4)cc3c2=O)cc1,-176.2*
COc1cccc(/C=N/n2cnc3ccccc32)c1OC,-191.3*
CCOC(=O)C1CCN(C(=O)c2c(C)oc3c2C(=O)c2ccccc2C3=O)CC1,72.1
COc1ccccc1NC(=O)COc1ccc(CO)cc1Cl,-151.3*
O=C(Nc1nc2ccccc2s1)Nc1ccc([N+](=O)[O-])cc1Cl,-99.1*
SMILES,aSyn 5UTR act
COC(=O)c1[nH]c2ccc(F)cc2c1NS(=O)(=O)c1ccc(OC)cc1,99.5
O=C(c1cccc(-c2nnc(-c3ccccc3)o2)c1)N1CCCCC1,-76.1*
Cc1cccc(NC(=O)c2n[nH]c([N+](=O)[O-])c2Br)c1C,-61.9*
Cc1ccc(-n2nc(-c3ccc(N)cc3)cc2N)cc1,-132.3*
Cc1ccc(C)c(NC(=O)c2cc3ccccn3n2)c1,-195.7*
CC(=O)Nc1ccc(N/C=C/C(=O)c2ccc(C)cc2)cc1,-74.0*
O=C(Nc1cc([N+](=O)[O-])ccc1F)c1cccs1,-70.3*
O=C(COc1ccc(Br)cc1CO)Nc1ccccc1,-106.6*
C=C1C(=O)O[C@@H]2[C@H]1[C@@H](OC(=O)/C(C)=C/C)C/C(C)=C\C(=O)/C=C(\C)[C@@H]2O,-310.9*
CCCNc1nc(C)nc2c1cnn2CCc1ccccc1,-104.9*
CC(C)(C)C(=O)Nc1nc2ccc(S(C)(=O)=O)cc2s1,-112.1*
O=C(Cc1nc2ccccc2[nH]1)c1ccc(Br)cc1,-190.3*
Cc1nn(Cc2ccccc2)c(Cl)c1C(=O)NCCc1ccccc1,-135.4*
O=c1c2ccccc2oc2cc(C#Cc3ccccn3)ccc12,-66.7*
O=C(NC1CCCCC1)C(c1cccnc1)N(C(=O)CCl)c1ccc(F)cc1 (stereo unspecified),-94.0*
Cc1nc(C)c(-c2csc(NCc3ccco3)n2)s1,-99.4*
N/C(=N\OC(=O)c1ccccc1Br)c1ccc([N+](=O)[O-])cc1,-103.4*
Cc1ccc(C=Nc2ccccc2C(=O)Nc2ccccc2)cc1,-77.2*
O=C(Nc1ccc(C(=O)Oc2ccccc2)c(O)c1)c1ccco1,-118.7*
CCC(C)(C)c1nnc(NC(=O)c2ccc([N+](=O)[O-])cc2)s1,-149.3*
CCOc1ccc(NC(=O)c2csc3c2CCCC3)cc1,-203.8*
CCN(CC)C(=O)c1sc(NC(=O)c2ccc3c(c2)OCO3)c(C(N)=O)c1C,-105.0*
CCCCOc1ccc(C(=O)N2CCCC2)cc1,-62.9*
CN(C)/C=C/C(=O)/C=C/c1ccc(Cl)cc1,-180.2*
COc1ccc2c(c1)C1OCCC1C(c1ccco1)N2 (stereo unspecified),-76.5*
SMILES,aSyn 5UTR act
CCN1/C(=C2\OC(=S)N(C)C2=O)Sc2ccccc21,-129.4*
Cc1cnc(NC(=O)COc2ccccc2)s1,-142.4*
COc1cccc(C(=O)Nc2ccc(-c3nnc(-c4ccco4)o3)cc2)c1,-127.1*
CCc1ccc(NC(=O)c2cccnc2)cc1,-78.8*
CC(C)=CC(=O)NCCc1ccccc1,-63.8*
Cc1ccc(NC(=O)CSc2nc3ccccc3c3nc4ccccc4n23)cc1,110.3
N#C/C(=C\c1ccc(OCc2ccccc2)cc1)C(N)=O,-92.2*
COC(=O)c1cccc(NC(=O)c2cc3ccccc3o2)c1,-104.7*
C/C(=N\Nc1ccccn1)c1ccc2c(c1)OCO2,-158.5*
CCN(CC)c1ccc(C(=O)Nc2ccccc2)cc1[N+](=O)[O-],-151.5*
S=C(NCc1ccccn1)Nc1ccccc1Cl,-115.3*
COc1ccccc1C(=O)CC(=O)c1ccccc1,-113.8*
C[C@@H]1CC=C[C@H]2[C@H]1C(=O)N(Cc1ccccc1)[C@H]2c1ccc(-c2cc3ccccc3s2)cc1F,-137.7*
CN1CCN(c2ccc([N+](=O)[O-])cc2C(=O)c2ccc(Br)cc2)CC1,67.4
Cc1ccc(Nc2ccc(C(=O)O)cc2N)cc1,-107.0*
Cc1ccc(NC(=O)c2ccc(OC(=S)N3CCOCC3)cc2)cc1,-74.9*
